For test [1], the target named is human Peroxisome Proliferator-activated Receptor alpha (PPARa), PPARA (gene 5465) (UniProt Q07869). Description: ATG_PPARa_TRANS: Attagene TRANS-FACTORIAL HepG2 Assay for human Peroxisome Proliferator-activated Receptor alpha (PPARa) (AID 2283001).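 On AC50: potency for gain of reporter signal over DMSO so agonist or activator.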 In a few lines:
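Cells (HepG2) are transfected with multiple reporter transcription units, exposed to chemical for 24 h, then total RNA is reverse-transcribed and amplified. Labelled products are quantified by capillary electrophoresis; induction is referenced to DMSO.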

Test [2] has as its target human Peroxisome Proliferator-activated Receptor delta (PPARd), PPARD (gene 5467) (UniProt Q03181). Description: ATG_PPARd_TRANS: Attagene TRANS-FACTORIAL HepG2 Assay for human Peroxisome Proliferator-activated Receptor delta (PPARd) (AID 2283002). In a few lines: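 Measured quantity: GAL4-UAS reporter transcript induction in HepG2 after 24 h chemical dosing, with NR-Gal4 chimeras supplied by transient transfection. Detection by RT-PCR and capillary electrophoresis; upward fit against DMSO.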

Read-out in test [3]: Intercellular Adhesion Molecule 1 (ICAM1), ICAM1 (gene 3383)
Kind of test: BSK_3C_ICAM1: BioMAP Diversity Plus: 3C Assay for Intercellular Adhesion Molecule 1 (ICAM1) Biomarker Activity (AID 2283003; active means hit-call score of the fitted dose curve at least 0.9, where 1 is the maximum; inactive means score below 0.9). As to conditions: primary human endothelial cells (HUVEC); actives raise or lower the signal. In a few lines: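 Chemicals are dosed onto primary human umbilical vein endothelium (3C system). After 24 h, ICAM-1 is measured by ELISA, and responses are fitted bidirectionally relative to DMSO.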

Test [4] in a line: BSK_3C_Proliferation: Cell Proliferation Assessment in the BioMAP Diversity Plus: 3C Assay (AID 2283006; active means hit-call score of the fitted dose curve at least 0.9, where 1 is the maximum; inactive means score below 0.9;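 on AC50: potency may reflect either rise or fall in cell number versus DMSO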). As to conditions: primary human endothelial cells (HUVEC). In a few lines:
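Cells (human umbilical vein endothelial, sub-confluent) receive test chemical; after 48 h they are fixed in 10% trichloroacetic acid, stained with 0.1% SRB and read at 560 nm. Activity is referenced to DMSO, fitting increases and decreases.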

The target in test [5] is Nuclear receptor subfamily 1 group I member 2 (Homo sapiens) (UniProt O75469). Kind of test: ATG_PXR_TRANS: Attagene TRANS-FACTORIAL HepG2 Assay for human Pregnane X Receptor (PXR) (AID 2283008). In a few lines: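 Multiplexed TRANS reporter panel in HepG2; this component tracks PXR-Gal4-driven reporter mRNA after 24 h dosing, measured by RT-PCR with capillary electrophoresis fluorescence, fitted against DMSO.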

The target of test [6] is human Retinoic Acid Receptor gamma (RARg), RARG (gene 5916) (UniProt P13631). Kind of test: ATG_RARg_TRANS: Attagene TRANS-FACTORIAL HepG2 Assay for human Retinoic Acid Receptor gamma (RARg) (AID 2283009).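 On AC50: AC50 is for reporter induction above DMSO meaning RARg activation.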 In a few lines:
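TRANS format measured activity of exogenous NR-GAL4 fusion (RARg) in transfected HepG2 liver cells after 24 h dosing. Induced reporter RNA was detected by RT-PCR/capillary electrophoresis fluorescence, analysed in the positive direction against DMSO.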

Test [7] concerns the target Peroxisome proliferator-activated receptor gamma (Homo sapiens) (UniProt P37231). Kind of test: ATG_PPARg_TRANS: Attagene TRANS-FACTORIAL HepG2 Assay for human Peroxisome Proliferator-activated Receptor-gamma (PPARg) (AID 2283007). In a few lines:
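Read-out: reporter mRNA induction, detected by fluorescence after RT-PCR and capillary electrophoresis. Transiently transfected human HepG2 liver cells carrying a chimeric NR-Gal4 construct were dosed for 24 h; activity was fitted upward relative to DMSO.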

Test [8] deals with human RAR-related Orphan Receptor beta (RORb), RORB (gene 6096) (UniProt Q92753). Kind of test: ATG_RORb_TRANS: Attagene TRANS-FACTORIAL HepG2 Assay for human RAR-related Orphan Receptor beta (RORb) (AID 2283010). In a few lines: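 Transfect HepG2 with multiple GAL4-UAS reporter transcription units; dose chemicals for 24 h; isolate RNA, reverse-transcribe and PCR-amplify reporter sequences; label, digest and resolve fragments by capillary electrophoresis; fit increases relative to DMSO.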

Test [9] has as its target human Retinoic Acid Receptor beta (RARb), RARB (gene 5915) (UniProt P10826). Description: ATG_RARb_TRANS: Attagene TRANS-FACTORIAL HepG2 Assay for human Retinoic Acid Receptor beta (AID 2283004). In a few lines: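 HepG2, transient MRTU transfection, NR–Gal4 chimera, 24 h treatment; RT-PCR plus CE fluorescence detection of reporter mRNA; gain of signal vs DMSO.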
The target of test [10] is Retinoic acid receptor alpha (Homo sapiens) (UniProt P10276). Kind of test: ATG_RARa_TRANS: Attagene TRANS-FACTORIAL HepG2 Assay for human Retinoic Acid Receptor alpha (RARa) (AID 2283005). In a few lines: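 HepG2 cells transiently transfected with multiple reporter units expressing chimeric RARα-GAL4 fusion, with GAL4-UAS-driven reporters. After 24 h compound exposure, reporter mRNA induction quantified by RT-PCR and capillary electrophoresis with fluorescent labeling; gain-of-signal fitted relative to DMSO control.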

Several values for one entry are separate records, joined by “and”; a condition that tells them apart may be missing. Equal entries are not always repeated. Inconclusive results are not listed. Activity calls are given as the source filed them. How the source made its calls, unless noted: active means hit-call score of the fitted dose curve at least 0.9, where 1 is the maximum; inconclusive means response in the unintended direction; inactive means score below 0.9.

Chain of human RAR-related Orphan Receptor beta (RORb), RORB (gene 6096) (Q92753 whole entry, looked up, the tested form may be a part): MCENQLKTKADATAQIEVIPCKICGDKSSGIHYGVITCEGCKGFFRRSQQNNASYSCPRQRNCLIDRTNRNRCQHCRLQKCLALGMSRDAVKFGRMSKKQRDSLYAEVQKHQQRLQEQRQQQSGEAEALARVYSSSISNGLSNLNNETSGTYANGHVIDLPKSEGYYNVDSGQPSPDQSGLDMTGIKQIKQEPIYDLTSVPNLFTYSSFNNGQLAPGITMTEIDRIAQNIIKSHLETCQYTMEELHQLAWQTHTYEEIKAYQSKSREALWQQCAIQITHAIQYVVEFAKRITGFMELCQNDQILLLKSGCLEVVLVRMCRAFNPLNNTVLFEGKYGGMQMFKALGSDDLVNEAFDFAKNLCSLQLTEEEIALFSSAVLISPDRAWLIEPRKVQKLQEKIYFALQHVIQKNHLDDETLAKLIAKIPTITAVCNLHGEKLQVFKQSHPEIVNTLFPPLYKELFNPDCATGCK
Chain of Peroxisome proliferator-activated receptor gamma (Homo sapiens) (P37231 whole entry, looked up, the tested form may be a part): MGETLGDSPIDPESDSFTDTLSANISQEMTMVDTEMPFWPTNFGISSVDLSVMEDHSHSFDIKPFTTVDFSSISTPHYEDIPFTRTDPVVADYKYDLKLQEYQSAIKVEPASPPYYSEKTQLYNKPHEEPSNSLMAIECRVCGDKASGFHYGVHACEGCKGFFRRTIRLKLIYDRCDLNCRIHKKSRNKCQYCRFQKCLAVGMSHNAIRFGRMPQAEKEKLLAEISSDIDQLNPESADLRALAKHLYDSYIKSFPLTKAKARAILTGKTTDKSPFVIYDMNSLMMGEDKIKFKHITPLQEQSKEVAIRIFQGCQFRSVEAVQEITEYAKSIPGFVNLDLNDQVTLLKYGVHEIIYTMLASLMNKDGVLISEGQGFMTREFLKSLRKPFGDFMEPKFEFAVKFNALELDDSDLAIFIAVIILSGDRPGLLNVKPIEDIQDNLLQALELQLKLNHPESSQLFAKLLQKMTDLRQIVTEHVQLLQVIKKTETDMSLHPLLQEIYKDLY
Chain of human Retinoic Acid Receptor gamma (RARg), RARG (gene 5916) (P13631 whole entry, looked up, the tested form may be a part): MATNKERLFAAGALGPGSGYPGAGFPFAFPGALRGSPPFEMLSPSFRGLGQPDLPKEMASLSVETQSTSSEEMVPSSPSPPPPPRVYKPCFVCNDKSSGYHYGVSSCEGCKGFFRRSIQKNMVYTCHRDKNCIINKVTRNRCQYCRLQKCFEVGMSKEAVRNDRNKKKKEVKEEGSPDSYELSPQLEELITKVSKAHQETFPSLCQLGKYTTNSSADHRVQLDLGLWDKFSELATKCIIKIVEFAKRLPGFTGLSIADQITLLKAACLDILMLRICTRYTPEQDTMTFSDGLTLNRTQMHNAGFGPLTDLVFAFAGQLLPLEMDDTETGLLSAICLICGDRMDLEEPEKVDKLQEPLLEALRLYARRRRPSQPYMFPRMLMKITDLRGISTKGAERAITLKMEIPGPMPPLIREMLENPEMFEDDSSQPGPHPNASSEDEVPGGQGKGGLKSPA
Chain of Retinoic acid receptor alpha (Homo sapiens) (P10276 whole entry, looked up, the tested form may be a part): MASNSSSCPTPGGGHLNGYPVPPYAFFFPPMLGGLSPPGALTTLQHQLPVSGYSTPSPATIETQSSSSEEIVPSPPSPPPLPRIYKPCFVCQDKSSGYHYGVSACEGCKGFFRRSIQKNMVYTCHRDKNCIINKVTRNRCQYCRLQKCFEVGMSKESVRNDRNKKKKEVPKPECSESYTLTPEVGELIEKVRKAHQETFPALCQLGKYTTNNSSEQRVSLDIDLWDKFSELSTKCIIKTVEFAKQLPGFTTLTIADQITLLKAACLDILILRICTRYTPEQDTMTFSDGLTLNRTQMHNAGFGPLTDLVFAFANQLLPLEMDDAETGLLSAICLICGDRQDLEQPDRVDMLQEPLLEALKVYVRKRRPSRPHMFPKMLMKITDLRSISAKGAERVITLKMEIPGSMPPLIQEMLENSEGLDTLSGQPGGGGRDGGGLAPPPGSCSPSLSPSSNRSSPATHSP
Chain of human Peroxisome Proliferator-activated Receptor delta (PPARd), PPARD (gene 5467) (Q03181 whole entry, looked up, the tested form may be a part): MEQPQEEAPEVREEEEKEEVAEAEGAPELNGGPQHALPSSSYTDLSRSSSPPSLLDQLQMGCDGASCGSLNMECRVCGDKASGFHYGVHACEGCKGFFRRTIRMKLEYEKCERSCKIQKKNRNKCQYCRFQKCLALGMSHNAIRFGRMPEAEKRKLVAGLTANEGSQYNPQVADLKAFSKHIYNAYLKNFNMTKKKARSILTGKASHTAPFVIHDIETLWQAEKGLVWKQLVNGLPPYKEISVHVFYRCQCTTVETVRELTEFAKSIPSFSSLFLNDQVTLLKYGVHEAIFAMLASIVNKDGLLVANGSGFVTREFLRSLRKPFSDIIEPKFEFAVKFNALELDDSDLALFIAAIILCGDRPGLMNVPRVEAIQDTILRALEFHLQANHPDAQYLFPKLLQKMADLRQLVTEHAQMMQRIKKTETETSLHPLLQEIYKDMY
Chain of human Peroxisome Proliferator-activated Receptor alpha (PPARa), PPARA (gene 5465) (Q07869 whole entry, looked up): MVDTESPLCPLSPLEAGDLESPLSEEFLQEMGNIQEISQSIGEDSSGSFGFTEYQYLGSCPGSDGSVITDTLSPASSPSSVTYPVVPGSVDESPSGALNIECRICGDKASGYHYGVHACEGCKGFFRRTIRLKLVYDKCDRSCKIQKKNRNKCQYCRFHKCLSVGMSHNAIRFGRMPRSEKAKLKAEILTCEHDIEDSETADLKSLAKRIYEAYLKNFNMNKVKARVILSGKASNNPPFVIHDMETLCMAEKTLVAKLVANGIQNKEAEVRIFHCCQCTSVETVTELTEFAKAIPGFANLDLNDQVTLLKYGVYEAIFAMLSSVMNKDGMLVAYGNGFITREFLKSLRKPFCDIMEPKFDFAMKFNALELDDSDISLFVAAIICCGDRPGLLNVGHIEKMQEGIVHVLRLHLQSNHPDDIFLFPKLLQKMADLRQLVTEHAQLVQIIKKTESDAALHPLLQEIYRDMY
Chain of Nuclear receptor subfamily 1 group I member 2 (Homo sapiens) (O75469 whole entry, looked up, the tested form may be a part): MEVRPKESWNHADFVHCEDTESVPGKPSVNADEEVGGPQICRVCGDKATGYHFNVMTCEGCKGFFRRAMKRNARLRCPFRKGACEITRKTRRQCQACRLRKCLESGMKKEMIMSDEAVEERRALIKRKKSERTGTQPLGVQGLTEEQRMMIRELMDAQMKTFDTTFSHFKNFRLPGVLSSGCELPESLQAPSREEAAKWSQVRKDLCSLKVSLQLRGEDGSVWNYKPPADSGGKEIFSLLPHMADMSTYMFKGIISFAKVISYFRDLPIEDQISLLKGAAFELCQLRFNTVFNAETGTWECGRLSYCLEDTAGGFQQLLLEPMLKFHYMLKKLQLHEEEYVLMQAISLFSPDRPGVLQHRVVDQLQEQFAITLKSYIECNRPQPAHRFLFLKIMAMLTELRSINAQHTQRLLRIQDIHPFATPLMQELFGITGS
Chain of human Retinoic Acid Receptor beta (RARb), RARB (gene 5915) (P10826 whole entry, looked up, the tested form may be a part): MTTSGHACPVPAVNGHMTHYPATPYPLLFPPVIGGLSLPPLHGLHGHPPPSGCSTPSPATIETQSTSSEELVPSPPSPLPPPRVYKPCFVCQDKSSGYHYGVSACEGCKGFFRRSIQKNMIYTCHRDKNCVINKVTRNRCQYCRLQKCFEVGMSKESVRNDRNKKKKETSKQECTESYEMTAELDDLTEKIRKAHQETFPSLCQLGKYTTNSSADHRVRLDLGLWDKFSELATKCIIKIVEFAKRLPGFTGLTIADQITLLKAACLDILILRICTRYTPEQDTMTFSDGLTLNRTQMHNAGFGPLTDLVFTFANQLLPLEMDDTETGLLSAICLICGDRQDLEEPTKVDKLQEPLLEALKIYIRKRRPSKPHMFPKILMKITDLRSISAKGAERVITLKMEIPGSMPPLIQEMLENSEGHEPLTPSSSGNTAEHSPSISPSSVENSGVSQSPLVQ

Turning to `C=CC(=O)OCC(CC)(COC(=O)C=C)COC(=O)C=C`, the molecule was classed as inactive in [1], in test [2] and in [6]. For the same molecule, the AC50 was 2.71 µM (active) in [3], 1.7 µM (active) in test [4] and 0.793 µM (active) in [5].

In the case of `N#C/C=C/c1ccccc1`, the result in test [1], in [2], in [5], in test [6] and in test [8] was inactive. The AC50 in test [7] is 10.1 µM (active).

`c1cc2c3c(cccc3c1)CC2`: the outcome in [1], in [3], in test [9], in [10], in test [4] and in test [7] was inactive. Also, the result in [5] and in test [6] was inactive.

Regarding `Nc1ccc2ccccc2c1`, the call in test [1], in test [3], in test [9], in test [10], in test [4] and in test [7] was inactive. The call in test [5], in [6] and in [8] was inactive.

Consider `CSC(C)(C)C=NO`, for which the outcome in [1], in test [2], in test [3], in [4] and in test [8] was inactive.

`COCCOCCO`: the molecule was called inactive in [1], in test [3] and in [4].

With `CC(C)Nc1ccc(Nc2ccccc2)cc1`, the call in [1], in test [9], in test [10] and in test [6] was inactive. In addition, the AC50 in test [3] was 17.4 µM (active); in [4], 1.82 µM (active); in test [7] it was 23.9 µM (active); in test [5], 2.71 µM (active).

For the molecule `CC(O)C(F)(F)C(F)(F)F` (stereo not drawn), the call in test [1], in [3], in test [9], in test [10], in test [4] and in test [5] was inactive. Also, in test [8], the molecule was classed as inactive.

Regarding `CC(C)(C)c1ccc(O)cc1`, the outcome in test [1], in [2], in [3], in test [4], in test [7] and in test [8] was inactive. Moreover, the AC50 in [5] was 14.8 µM (active).

Turning to `O=C(O)C(F)(F)OC(F)(F)C(F)(F)OC(F)(F)F`, the AC50 in test [1] was 17.9 µM (active) and 15.4 µM (active). In addition, the outcome in test [3], in test [10], in test [4] and in test [5] was inactive.

Turning to `OCC(F)(F)OC(F)(F)C(F)(F)OC(F)(F)C(F)(F)OC(F)(F)F`, the outcome in test [1], in test [2], in test [9], in test [10], in [7] and in test [5] was inactive. The molecule was classed as inactive in test [6] and in [8]. Also, the AC50 was 30 µM (active) in test [3]; 15.5 µM (active) and 26.1 µM (active) in test [4].

Turning to `CCCN(CCC)c1c([N+](=O)[O-])cc(C(C)C)cc1[N+](=O)[O-]`, the call in test [1], in test [3], in [9], in [10], in test [7] and in test [6] was inactive. Besides, the AC50 in test [4] was 20 µM (active); in test [5], 1.49 µM (active).

For `CN(C)C(=O)Cl`, the call in [1], in [3], in [9], in test [10], in test [4] and in test [5] was inactive. Besides, the outcome in [6] and in test [8] was inactive.

On to `O=NN1CCCC1`, for which the result in test [1], in [2], in [5] and in test [6] was inactive.

Take `OCC1CO1` (stereo not drawn): the molecule was called inactive in [1], in test [2], in test [3], in test [4] and in test [7].

For the molecule `CCCCC(CC)COC(=O)c1c(Br)c(Br)c(Br)c(Br)c1C(=O)OCC(CC)CCCC` (stereo not drawn), the call in test [1], in [3], in test [4], in [7] and in test [5] was inactive.

Turning to `O=C(O)C=CC(F)(C(F)(F)F)C(F)(F)F`, the outcome in test [1], in test [2], in test [3], in test [4], in test [7] and in [5] was inactive. Besides, the result in test [6] and in [8] was inactive.

For `CC1=C(C(=O)Nc2ccccc2)S(=O)(=O)CCO1`, the molecule was called inactive in test [1], in [2] and in test [5]. For the same molecule, the AC50 in test [7] was 1.9 µM (active).

As to `COP(N)(=S)OC`, the result in test [3], in test [4] and in test [5] was inactive.

With `CCNc1nc(Cl)nc(NC(C)(C)C)n1`, the outcome in [3], in [9], in test [10], in test [4], in [7] and in [6] was inactive. Also, the AC50 in [5] is 4.35 µM (active).

As to `CC1(C)CN=C(NN=C(/C=C/c2ccc(C(F)(F)F)cc2)/C=C/c2ccc(C(F)(F)F)cc2)NC1`, the outcome in test [10] and in test [5] was inactive.

With `NNC(N)=S`, the molecule was classed as inactive in [7] and in [8].

In the case of `CCCCN(CC)C(=O)SCCC`, the call in test [2], in [5] and in [6] was inactive.

As to `Cc1c([N+](=O)[O-])cc2c(c1[N+](=O)[O-])C(C)(C)CC2(C)C`, the result in test [3], in test [9] and in test [10] was inactive. In addition, the AC50 in test [4] was 2.4 µM (active); in test [5], 0.862 µM (active); in test [6], 2.08 µM (active).

For `CCOP(=S)(OCC)SCSc1ccc(Cl)cc1`, the outcome in test [3] and in test [7] was inactive. Also, the values for the concentration at half-maximal activity (AC50) in test [4] and in test [5] were 11.8 µM (active) and 5.52 µM (active), respectively.

As to `C=C(C)C(=O)OCC1CO1` (stereo not drawn), the molecule was classed as inactive in test [10], in [7] and in test [8].

As to `O=[N+]([O-])c1ccc(Cl)c(Cl)c1`, the result in [3], in test [4], in test [6] and in test [8] was inactive.

On to `Cc1cccc(N)c1`, for which the result in test [3], in test [4], in test [7], in [6] and in test [8] was inactive.

In the case of `CCOP(=S)(OCC)SCn1nnc2ccccc2c1=O`, the result in [3] and in [4] was inactive. The AC50 in [7] was 28.5 µM (active); in [5] it was 0.716 µM (active).

As to `CC(Cl)(Cl)C(=O)O`, the outcome in test [3], in test [4], in [7] and in test [5] was inactive.

Consider `Nc1ccc(Cl)cc1`, for which the outcome in test [3] and in [5] was inactive. In test [4], the AC50 was 13.2 µM (active).

As for `CNC(=O)Oc1ccc(N(C)C)c(C)c1`, the outcome in test [2] and in test [5] was inactive.

With `CC(C)(C)c1ccccc1OP(=O)(Oc1ccccc1)Oc1ccccc1`, the values for the concentration at half-maximal activity (AC50) in [3], in test [4] and in test [5] were 31.9 µM (active), 20 µM (active) and 0.156 µM (active), respectively.

For `Nc1ccc(Sc2ccc(N)cc2)cc1`, the AC50 in [5] is 50.6 µM (active). Besides, the molecule was classed as inactive in test [8].
